Bioassay records (PubChem BioAssay)
CBFb-RUNX1 inh – blocks binding between human CBF-beta and RUNX1. Q01196+Q13951. 230,000 tested, under 10 active. AlphaScreen CBFb-His/RUNX1-biotin binding, biochemical. Potency, µM (doses to about 59.8 µM), without a hit: top-dose activity, negative = inhibition, usual class: inhibitors; also: % of control where 0% means no effect
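His-tagged CBF-beta and biotinylated RUNX1 (30 nM each) were premixed 20 min at room temperature, exposed to compound for 15 min, then given nickel-chelate and streptavidin AlphaScreen beads (50 ng each). After 90 min, AlphaScreen signal was read.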
Gal4-VP16 FLuc – inhibits Gal4-VP16 luciferase reporter, ROR gamma counter-screen | Drosophila S2 Gal4-VP16 UAS-luciferase, luminescence, 20 h | Potency, µM (highest dose often 53.6 µM), without a hit: top-dose activity, negative = inhibition, actives largely listed as inhibitors | 310,000 tested, 3.5% active | AID 2546;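 also: Gal4-VP16 expression switched on by copper sulfate through the metallothionein promoter; potency is read from the fitted curve at half-maximal effect; % is scaled to controls: 0 for no effect and ±100 for the full control effect; nearly all actives have a fitted effect of over 50% in size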
CtBP-E1A blk – CtBP/E1A binding inhibition; AID 651724; activity change, % (concentration not given with the values); AlphaScreen GST-E1A/His-CtBP binding, 1536-well; stronger effect = lower value; 340,000 tested, 0.49% active; in the data active = activity change below about -65%; inconclusive = mostly about -30% to -63%; also: % is scaled to controls: 0 for no effect and ±100 for the full control effect
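Protein mix (5X: 125 nM each GST-E1A, His-CtBP) was incubated with pinned compound 2 h at 37 deg C in dark, in 50 mM Tris pH 8.0 buffer with 300 mM NaCl. Glutathione donor and nickel acceptor beads followed; AlphaScreen signal read after 1 h.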
Six1-Eya2 inh – blocks human Six1 binding to Eya2 | Q15475+O00167 | AlphaScreen GST-Six1/His-Eya2 binding, biochemical; stronger effect = lower value | activity change, % (concentration not given with the values) | 360,000 tested, 0.56% active; in the data active = activity change below about -65%; inconclusive = mostly about -30% to -63%; also: % is scaled to controls: 0 for no effect and ±100 for the full control effect
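AlphaScreen with GST-Six1 and His-Eya2 (5X mix: 250 nM and 500 nM), glutathione donor and nickel acceptor beads; buffer 50 mM Tris pH 8.0, 300 mM NaCl, 1 mM TCEP; 1 h at 37 C in the dark.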
RORg inh – ROR gamma (mouse) transcription inhibition; P51450; Drosophila S2 Gal4-RORgamma UAS-luciferase reporter, 20 h; Potency, µM (series often up to 53.6 µM), for the others: at the top dose activity change, negative = inhibition, most hits filed as inhibitors; 310,000 tested, 5.4% active; AID 2551; also: potency is read from the fitted curve at half-maximal effect; % is scaled to controls: 0 for no effect and ±100 for the full control effect; nearly all actives have a fitted effect of over 60% in size
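Using a luciferase readout, inhibitors were identified by reduced reporter activity in Drosophila cells coexpressing a copper-inducible Gal4–ROR gamma fusion and UAS-driven Photinus luciferase, incubated 20 hr after 700 uM copper sulfate.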
MBNL1 CUG block – blocks human MBNL1 binding to CUG repeat RNA. TR-FRET MBNL1-His/biotin-(CUG)12 binding, 665/545 ratio. Potency, µM (series often up to 57.5 µM), for inactives: at the top dose activity change, negative = inhibition, most hits filed as inhibitors. 280,000 tested, 0.036% active. AID 2675; active = well fitted inhibition curve with a large enough effect in the signal ratio, with a control signal flat, not every such curve was filed as active; inconclusive = small, poorly fitted or top-dose-only effect, or effect the other way, or a change in a side signal; inactive = no such curve, though single readings can be large or run the other way; the % refers to the signal ratio; also: potency is read from the fitted curve at half-maximal effect; % is scaled to controls: 0 for no effect and ±100 for the full control effect
Target sequence (Q9NR56 whole entry, looked up): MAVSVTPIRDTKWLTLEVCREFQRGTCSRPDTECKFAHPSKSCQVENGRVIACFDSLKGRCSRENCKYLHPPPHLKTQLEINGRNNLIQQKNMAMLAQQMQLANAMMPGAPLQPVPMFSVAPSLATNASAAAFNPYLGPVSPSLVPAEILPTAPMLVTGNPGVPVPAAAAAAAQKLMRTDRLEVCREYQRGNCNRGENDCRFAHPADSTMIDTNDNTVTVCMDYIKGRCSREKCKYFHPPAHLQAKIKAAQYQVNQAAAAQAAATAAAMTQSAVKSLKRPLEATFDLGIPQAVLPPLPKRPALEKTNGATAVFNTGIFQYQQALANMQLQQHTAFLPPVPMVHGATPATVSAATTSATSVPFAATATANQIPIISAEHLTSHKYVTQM
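Inhibition of protein-RNA binding appears as loss of TR-FRET between terbium anti-His antibody on MBNL1-His and streptavidin-XL665 on biotin-(CUG)12. Activity is normalized to buffer-only and uninhibited-complex controls.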
Starred values were filed as active, the others as inactive; ? = inconclusive; . = not tested or not shown; [ ] = remark or other dose. Most compounds without a hit are left out; they make up all but 5.5% or so of the library. Unless noted, calls follow the shape of the dose curve; as a rule, active = well fitted curve in the direction sought with a large enough effect; inconclusive = small, poorly fitted or top-dose-only effect, or another doubt; inactive = no such curve, though single readings can be large; an effect the other way counts as inactive or inconclusive.

SMILES	CBFb-RUNX1 inh	Gal4-VP16 FLuc	CtBP-E1A blk	Six1-Eya2 inh	RORg inh	MBNL1 CUG block
CC(=O)c1ccc(Nc2nc(C(C)N)cs2)cc1 (configuration not stated)	.	.	-15	2	.	.
CCc1ccccc1CC1CN(Cc2ccccc2)Cc2ccccc2N1c1ccc(OC)cc1 (configuration not stated)	.	.	-12	-9	.	.
CN1OC[C@@H]2CN3C(=O)N(c4cccc5ccccc45)c4ccccc4[C@@H]3C[C@@H]21	.	.	0	3	.	.
C=CCn1c(-c2cccn(Cc3ccc(Cl)cc3Cl)c2=O)n[nH]c1=S	0%	10µM*	-5	0	2.5µM*	-1%
S=c1[nH]nc(-c2ccc3ccccc3n2)n1-c1ccc(Cl)cc1	-5%	1.4µM*	-3	0	1.1µM*	-2%
S=C(NCC1CCCO1)Nc1ccc(Cl)c(Cl)c1 (configuration not stated)	14%	?	.	-3	3.5µM*	-4%
Cc1cc(Cl)ccc1NC(=S)NCCCO	0%	-2%	-17	1	7%	7%
O=C(/C=C/c1ccccc1)c1cccs1	17%[21.7 µM]	-5%	.	.	22µM*	.
O=S(=O)(NCCCN1CCOCC1)c1ccc2ccccc2c1	-5%	-3%	-17	10	?	-6%
CCNc1nc(NCC)nc(N/N=C/c2ccc(O)c(O)c2)n1	-25%	-20%	-2	-7	?	5%
COc1ccc(O)c(/C=N/NC(=O)c2ccc(OCc3cccc(Br)c3)cc2)c1	3%	4.5µM*	3	0	5µM*	-4%
COC(=O)c1cn[nH]c1NC(=S)Nc1ccccc1C	-2%	?	4	-10	5.6µM*	3%
CC(C)C(=O)NC(=S)N(Cc1ccccc1)Cc1ccccc1	11%	5µM*	.	-3	2.8µM*	-17%
Cc1ccccc1NC(=O)CN1CCc2ccccc2C1	.	3%	0	2	11%	0%
CCN(CC)S(=O)(=O)c1cccc(NC(=O)C(=O)c2c(-c3ccccc3)cc3ccccn23)c1	-20%	-1%	-29	-14	7.9µM*	23%
Cc1ccc(C)c(C(=O)CSc2nnnn2C(C)C)c1	14%	-3%[0.365 µM]	11	5	22%	6%
O=C(Nc1nnc(-c2ccccn2)o1)c1cccc(Br)c1	?	0.89µM*	-2	-25	0.5µM*	-12%
CN(c1ccc(OCC(=O)OCC(=O)Nc2c(F)c(F)c(F)c(F)c2F)cc1)S(=O)(=O)c1ccc(F)cc1	4%	-8%	-4	1	-2%	-12%
O=C(c1ccc([N+](=O)[O-])s1)N1CCN(c2ccccn2)CC1	.	-5%	?	-8	-26%	?
COc1ccc(-c2nnn(CC(=O)N(Cc3ccco3)C(C(=O)NCC3CCCO3)c3ccco3)n2)cc1 (configuration not stated)	8%	4%	0	2	8%[10 µM]	.
CCn1ncc(Br)c1C(=O)Nc1nccs1	12%	?	-3	-2	13µM*	3%
CC(=NNC(=O)c1ccncc1)c1ccccc1Cl	.	.	5	9	.	.
COc1ccc(C(=O)N/N=C/c2ccc(OC)c(COc3ccc(F)cc3F)c2)cc1	.	?	-15	-1	13µM*	4%
O=S(=O)(NCc1ccccn1)c1cc(C(F)(F)F)ccc1Cl	12%	?	4	-1	7.1µM*	-3%
O=C(/C=C/c1ccc(OC(F)F)cc1)OCC(=O)N1CCN(C(=O)c2ccco2)CC1	-26%	4%	?	-17	-6%[10 µM]	.
SMILES	CBFb-RUNX1 inh	Gal4-VP16 FLuc	CtBP-E1A blk	Six1-Eya2 inh	RORg inh	MBNL1 CUG block
C=CCN1C(=O)CSc2ccc(C(=O)NC(C)c3ccccc3)cc21 (configuration not stated)	.	-1%	-4	-3	5%	-5%
COc1ccc(NS(=O)(=O)c2cccc(C(=O)NNC(=O)c3ccc(=O)[nH]c3)c2)cc1	.	.	.	-4	.	.
O=C(NC(=S)Nc1ccccc1N1CCOCC1)c1cccc([N+](=O)[O-])c1	.	4µM*	-25	-21	1.6µM*	?
COc1cc(/C=N/NC(=S)NC2CC3CCC2C3)ccc1O (configuration not stated)	-12%	5µM*	-10	-11	2µM*	-3%
COc1cc2c(cc1OC)-c1cc(NC3CCCCCC3)nc(=O)n1CC2	3%	4%	?	-71*	?	-3%
OC1(c2ccc(Cl)c(C(F)(F)F)c2)CCN(CCCC(c2ccc(F)cc2)c2ccc(F)cc2)CC1	?	10µM*	.	.	13µM*	.
Cc1noc(C)c1-c1nccc(Nc2ccc(F)cc2)n1	.	5%	.	.	?	.
Cc1ccc(Sc2cc(C)nc(-c3ccccn3)n2)cc1	-8%	3.2µM*	1	11	0.35µM*	-6%
CCOC(=O)c1c(C)oc2c1c(C=NCCO)c(O)c1ccccc12	-6%	?	26	-24	11µM*	?
O=C(O)c1ccccc1/C=N/NC(=S)NCc1ccccc1	-5%	18%	5	-3	-15%	.
O=[N+]([O-])c1ccc(C=Nc2ccc(Cl)c([N+](=O)[O-])c2)s1	-15%	-24%[10 µM]	.	.	?	?
CCCCCC(=O)NNC(=O)c1c(O)c2ccccc2n(CC)c1=O	2%	1%	-16	12	43%	9%
CCOc1ccc(-n2nc3cc(C)c(N)cc3n2)cc1	.	-27%	.	6	10µM*	24%
COc1ccc(OC)c(-n2c(-c3cccc(C)c3)n[nH]c2=S)c1	10%	-29%	-10	-7	2.5µM*	-3%
O=C1C2CC=CCC2C(=O)N1c1ccc(N2CCN(c3ccccn3)CC2)c([N+](=O)[O-])c1 (configuration not stated)	-27%	4.5µM*	-3	-6	-81%	?
COc1ccc(-c2nc(-c3ccccc3)c(NC(C)C)o2)cc1	14%	-5%	.	.	-5%	.
CCCCCCCCCCOC(=O)Cn1c(COc2ccc(OC)cc2)[n+](C)c2ccccc21	.	6.3µM*	0	-4	?	-1%
Cc1cccc(C)c1NC(=O)c1cc(S(=O)(=O)N2CCc3ccccc32)cn1C	.	-9%	-1	0	19%	5%
COC(=O)c1c(C)[nH]c(C(=O)/C=C/c2cccc(Cl)c2)c1C	1%	?	3	0	8.9µM*	-6%
Cc1cccc(NC(=O)CNC(=O)COC(=O)c2ccco2)c1C	.	.	4	10	.	.
